Data reported in paper PMC5540273 (PLoS ONE, 2017).

How the values were obtained:
Settings in all cases: concentration: 1 μM, replicates: in singlicate; n = 1
[1] = tested on: SRMS
[2] = tested on: SRPK1
[3] = tested on: SRPK2
[4] = tested on: SRPK3
[5] = tested on: STK16
[6] = tested on: STK33
[7] = tested on: STK35
[8] = tested on: STK36
[9] = tested on: STK39
[10] = tested on: SYK
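Note: KINOMEscan kinase panel screen.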

Row | Structure (SMILES) | %Inh [1] [%] | %Inh [2] [%] | %Inh [3] [%] | %Inh [4] [%] | %Inh [5] [%] | %Inh [6] [%] | %Inh [7] [%] | %Inh [8] [%] | %Inh [9] [%] | %Inh [10] [%]
1 | Nc1nc(-c2ccccn2)c(-c2ccnc3ccccc23)s1 [GW548057] | 0 | 0 | 58 | 0 | 19 | 1 | 0 | 0 | 7 | 2
2 | C[C@H]1CC[C@@H](C(=O)Nc2ccccc2)CN1c1cc(-c2ccc3c(N)n[nH]c3c2)nc(N)n1 [GSK2283293] | 19 | 54 | 0 | 16 | 0 | 0 | 0 | 0 | 0 | 4
3 | OCCOCCn1ccc2ncnc(Nc3ccc(Oc4cccc(Cl)c4)c(Cl)c3)c21 | 0 | 0 | 0 | 0 | 0 | 0 | 0 | 0 | 0 | 26
4 | FC(F)(F)c1ccc(-c2nn3ncccc3c2-c2ccnc(Nc3cccc(C(F)(F)F)c3)n2)cc1 [GW828205] | 30 | 0 | 36 | 8 | 14 | 5 | 0 | 0 | 0 | 20
5 | COC(=O)c1c(-c2ccccc2)c2cc(Cl)ccc2c(=O)n1Cc1ccc(S(C)(=O)=O)cc1 | 0 | 10 | 6 | 0 | 0 | 0 | 15 | 15 | 0 | 3
6 | CCn1c(-c2ccncc2)nc2cnccc21 [SB-735216] | 16 | 0 | 24 | 50 | 0 | 0 | 0 | 19 | 6 | 15
7 | CCc1nc(-c2cccc(N(C)S(=O)(=O)c3ccccc3)c2)c(-c2ccnc(Nc3ccc(N4CCN(C(C)=O)CC4)nc3)n2)s1 [GSK1645895] | 19 | 19 | 0 | 0 | 41 | 0 | 0 | 99.4 | 0 | 0
8 | COC(=O)c1cccc(NC(=O)NCCNc2ccnc(Nc3ccc(F)cc3)n2)c1 [GSK1379883] | 0 | 17 | 0 | 7 | 5 | 0 | 0 | 0 | 0 | 5
9 | Oc1ccc2ncnc(Nc3ccc(OCc4ccccc4)cc3)c2c1 [GI262866] | 0 | 32 | 0 | 15 | 3 | 8 | 7 | 0 | 0 | 14
10 | Clc1ccc(-c2cc(-c3c[nH]nc3-c3ccccn3)ccn2)cc1 [GW681251] | 0 | 0 | 0 | 0 | 19 | 0 | 0 | 0 | 1 | 22
11 | CC(C)N1CCC(n2cnc(-c3ccc(F)cc3)c2-c2ccnc(N)n2)CC1 [SB-223132] | 0 | 0 | 45 | 6 | 0 | 0 | 0 | 26 | 0 | 19
12 | CCC(CC)(CC)n1cnc2c(N)ncnc21 [SKF-97620] | 22 | 14 | 20 | 22 | 2 | 0 | 0 | 4 | 0 | 11
13 | Fc1ccc(Nc2nccc(-c3c(-c4ccc(Cl)cc4)nn4ncccc34)n2)cc1F [GW829058] | 22 | 0 | 0 | 6 | 23 | 1 | 0 | 8 | 22 | 7
14 | N#Cc1ccc(Oc2ccc(Nc3ncnc4cc[nH]c34)cc2Cl)cc1 | 0 | 0 | 0 | 0 | 36 | 27 | 27 | 10 | 15 | 13
15 | Cl.Cn1ccc(-c2cccc(Nc3ccnc4cc(-c5nccs5)ccc34)c2)n1 [GW525701] | 0 | 0 | 51 | 0 | 4 | 0 | 0 | 0 | 6 | 0
16 | CNc1nccc(-c2c(-c3ccc(F)cc3)ncn2C2CCN(C)CC2)n1 [SB-222903] | 15 | 0 | 0 | 0 | 0 | 13 | 0 | 3 | 0 | 27
17 | CS(=O)(=O)CCNCc1nc(-c2ccc3ncnc(Nc4ccc(OCc5cccc(F)c5)c(Cl)c4)c3c2)cs1.Cl [GW583340] | 0 | 2 | 0 | 0 | 8 | 0 | 0 | 0 | 1 | 18

Row | Structure (SMILES) | %Inh [1] [%] | %Inh [2] [%] | %Inh [3] [%] | %Inh [4] [%] | %Inh [5] [%] | %Inh [6] [%] | %Inh [7] [%] | %Inh [8] [%] | %Inh [9] [%] | %Inh [10] [%]
18 | Fc1cccc(COc2ccc(Nc3ncnc4nn5ccccc5c34)cc2Cl)c1 [GW689066] | 0 | 2 | 30 | 8 | 12 | 0 | 0 | 0 | 0 | 26
19 | Nc1nc(-c2ccc3c(N)n[nH]c3c2)cc(N2CCC[C@@H](C(=O)Nc3ccccc3)C2)n1.O=C(O)C(F)(F)F.O=C(O)C(F)(F)F [GSK2288359] | 0 | 34 | 0 | 25 | 18 | 0 | 0 | 0 | 1 | 0
20 | Cl.Fc1ccccc1COc1ccc(Nc2ncnc3ccc(-c4nnc(C(F)(F)F)o4)cc23)cc1Cl [GW424170] | 0 | 0 | 3 | 0 | 0 | 0 | 0 | 0 | 0 | 0
21 | CC(=O)Nc1n[nH]c2ncc(-c3ccccc3)cc12 [SB-548492] | 25 | 25 | 0 | 20 | 26 | 0 | 10 | 12 | 0 | 2
22 | Fc1ccc(-c2ncn(CCCNCc3ccccc3)c2-c2ccncc2)cc1 | 0 | 31 | 4 | 23 | 0 | 0 | 0 | 20 | 0 | 23
23 | Nc1nccc2scc(-c3ccc4c(c3)CCN4C(=O)Cc3cc(F)ccc3F)c12 [GSK2587663] | 0 | 8 | 0 | 0 | 11 | 0 | 0 | 0 | 6 | 22
24 | Cc1ccc(O)cc1Nc1cc(C(F)(F)F)nc2ccc(-c3ccncc3)cc12 [GW630823] | 0 | 7 | 0 | 0 | 28 | 24 | 0 | 0 | 0 | 8
25 | CSc1ccc(NC2=C(c3ccccc3Cl)C(=O)NC2=O)cc1 [SB-342411] | 0 | 7 | 0 | 5 | 14 | 0 | 5 | 48 | 19 | 23
26 | O=c1cc(N2CCOCC2)nc2n(Cc3cccc(Cl)c3)ccn12 [GSK2296823] | 0 | 16 | 0 | 51 | 0 | 0 | 6 | 0 | 11 | 5
27 | O=C(Nc1ccccc1)Nc1ccc(Oc2ccc3nccn3n2)cc1 | 3 | 28 | 16 | 16 | 0 | 9 | 0 | 0 | 0 | 6
28 | O=C(CCO)NCCn1ccc2ncnc(Nc3ccc(Oc4cccc(C(F)(F)F)c4)c(Cl)c3)c21 | 0 | 0 | 0 | 4 | 8 | 0 | 5 | 0 | 0 | 4
29 | Nc1nc(-c2cccnc2)c(-c2ccnc3ccccc23)s1 [GW684083] | 0 | 3 | 4 | 18 | 17 | 14 | 0 | 0 | 0 | 34
30 | c1ccc(-c2ccc3c(-c4ccnc(Nc5ccc6c(c5)OCCO6)n4)cnn3n2)cc1 [GW818941] | 0 | 48 | 0 | 21 | 95.8 | 17 | 8 | 25 | 22 | 7
31 | Nc1n[nH]c2nnc(-c3ccccc3)cc12 [SB-517389] | 0 | 20 | 0 | 1 | 0 | 0 | 0 | 0 | 13 | 5
32 | CS(=O)(=O)CCNCc1ccc(-c2ccc3ncnc(Nc4ccc(OCc5ccccc5)c(Cl)c4)c3c2)o1.Cl [GW574783] | 0 | 0 | 0 | 19 | 0 | 8 | 0 | 0 | 5 | 0
33 | Cl.Cl.c1ccc(-c2cc3ccncc3cc2OC2CCNCC2)cc1 [GSK1122999] | 0 | 3 | 0 | 0 | 0 | 100 | 0 | 88 | 0 | 19
34 | Cc1ccc(NC(=O)c2cccc(C#N)c2)cc1-c1ccc(C(=O)Nc2ccncc2)cc1 [GSK1398463] | 0 | 11 | 0 | 12 | 0 | 0 | 5 | 0 | 16 | 0
